Data published in PubChem BioAssay (Tox21).
Several values for one entry are separate records, joined by “and”; a condition that tells them apart may be missing. Equal values may be shown once. Inconclusive results are not listed. Where a call stands in place of a potency, no number is given. Where a structure was tested more than once in an assay, its records may differ in their call. Activity calls are given as the source filed them. Calls come from the whole dose curve; as a rule, active = well fitted activation curve with a large enough effect in the repeat runs; inconclusive = weak or mixed curves; inactive = flat fitted curve, though single readings scatter.

Assay: A CellTox Green Cytotoxicity Assay to monitor cytotoxicity in HepG2 cells - 40 hour (AID 1224879); note: nearly all actives have a fitted effect of over 40% in size
Conditions: CellTox Green fluorescence; series mostly up to 76.8 µM
Description: National Center for Advancing Translational Sciences [NCATS]
NIH Chemical Genomics Center [NCGC]
U.S. Environmental Protection Agency [EPA]
National Institutes of Environmental Health Sciences [NIEHS]
National Toxicology Program [NTP]
Cell-based models are critical for drug discovery. Determining the natural cytotoxic effects resulting from test compounds is an essential research activity. A CellTox Green Cytotoxicity Assay to monitor cytotoxicity in real time of continues cell culture during 40 hours of the compound treatment was used to screen Tox21 10K library compounds in HepG2 cells. CellTox Green Cytotoxicity Assay is a nonlytic, homogeneous, biofluorescent method to measure cytotoxicity in cell culture after experimental manipulation. The assay system uses a proprietary asymmetric cyanine dye that is excluded from viable cells but preferentially stains the dead cell's DNA. […] Viable cells produce no appreciable increases in fluorescence. Therefore, the fluorescence signal produced by the binding interaction with dead cell DNA is proportional to cytotoxicity.
The mixture of HepG2 cell suspension and reagents were dispensed at 600cells/6 ul/well in 1536-well tissue culture treated black solid bottom plates using a Multidrop dispenser. After the assay plates were incubated at a 37 C/5% CO2 incubator for 5 hours, 23 nL of compounds dissolved in DMSO, positive and negative controls was transferred to the assay plate by a pintool work station. The plates were incubated at 37 C for 40 hours. The fluorescence intensity were measured at 0h, 8h, 16h, 24h, 32h and 40h time points using ViewLux plate reader during compound treatment.
Potency is the fitted concentration of half-maximal effect.

Row | SMILES | Potency | cytotoxicity increase
1 | CC/C(=C(/CC)c1ccc(O)cc1)c1ccc(O)cc1 | inactive | –
2 | Oc1c(Cl)ccc(Cl)c1Cl | inactive | –
3 | COc1ccc(C(=O)c2ccccc2O)c(O)c1 | inactive | –
4 | COc1ccc2nc(N)sc2c1 | inactive | –
5 | CC(=O)OC(C)C | inactive | –
6 | CCCCCCCCCCC(CO)CCCCCCCC (stereo not given) | inactive | –
7 | CC/C=C\C/C=C\C/C=C\CCCCCCCC(=O)O | inactive | –
8 | Cc1ccc(S(=O)(=O)NCl)cc1 | inactive | –
9 | COC(=O)C(C)Oc1ccc(Oc2ncc(C(F)(F)F)cc2Cl)cc1 (stereo not given) | inactive | –
10 | CC(C)=CCO | inactive | –
11 | C=CC(C)(O)CCC=C(C)C (stereo not given) | inactive | –
12 | CCO[Si](CCCNC(N)=O)(OCC)OCC | inactive | –
13 | C=C[C@H]1CN2CC[C@H]1C[C@@H]2[C@@H](O)c1ccnc2ccc(OC)cc12 | inactive | –
14 | NCCOCCO | inactive | –
15 | Brc1nc2ccccc2s1 | inactive | –
16 | O=[Se](O)O | 24.6 µM (active) | 15.7% [at 15.8 µM] (inactive)
17 | Cc1ccc(/C(=C\CN2CCCC2)c2ccccn2)cc1 | inactive | –
18 | Nc1ccc(O)c(N)c1 | inactive | –
19 | IC(I)I | inactive | –
20 | CCC(Cc1c(I)cc(I)c(N)c1I)C(=O)O (stereo not given) | inactive | –

Row | SMILES | Potency | cytotoxicity increase
21 | FC(F)(F)C(Cl)Br (stereo not given) | inactive | –
22 | CN1CCOCC1 | inactive | –
23 | COc1ccc(-c2coc3cc(O)cc(O)c3c2=O)cc1 | 55.4 µM (active) | –
24 | CC(=O)O[C@]1(C(C)=O)CC[C@H]2[C@@H]3C=C(Cl)C4=CC(=O)CC[C@]4(C)[C@H]3CC[C@@]21C | inactive | –
25 | OC[C@@H](O)[C@@H](O[C@@H]1O[C@H](CO)[C@H](O)[C@H](O)[C@H]1O)[C@H](O)[C@@H](O)CO | inactive | –
26 | Nc1cc([N+](=O)[O-])ccc1C(=O)O | inactive | –
27 | Nc1ccc2c(O)cc(S(=O)(=O)O)cc2c1 | inactive | –
28 | CC(C)(C)c1cccc(C(C)(C)C)c1O | inactive | –
29 | C=CN1CCCC1=O | inactive | –
30 | CCCCCCCCCCCCO | inactive | –
31 | O=S1(=O)CCCO1 | inactive | –
32 | C1CN(SSN2CCOCC2)CCO1 | inactive | –
33 | CC1(C)OC(=O)NC1=O | inactive | –
34 | CC1(C)O[C@@H]2C[C@H]3[C@@H]4C[C@H](F)C5=CC(=O)C=C[C@]5(C)[C@@]4(F)[C@@H](O)C[C@]3(C)[C@]2(C(=O)CO)O1 | inactive | –
35 | CCC(=O)O[C@H]1[C@H](O[C@@H]2[C@@H](C)[C@H](O[C@H]3C[C@@](C)(OC)[C@@H](O)[C@H](C)O3)[C@@H](C)C(=O)O[C@H](CC)[C@@](C)(O)[C@H](O)[C@@H](C)C(=O)[C@H](C)C[C@@]2(C)O)O[C@H](C)C[C@@H]1N(C)C | inactive | –
36 | C=CCNCC=C | inactive | –
37 | CC(=O)Nc1ccc2c(c1)Cc1cc(NC(C)=O)ccc1-2 | inactive | –
38 | O=C(O)CCCC(=O)O | inactive | –
39 | c1ccc2c(c1)ccc1cc3c(ccc4ccccc43)cc12 | 4.32 µM (active) and 1.22 µM (active) | –
